Screening results from PubChem.
In the library only some 3% were active in any assay of this set; here they are far more common.
esBAF inh = SWI/SNF esBAF complex inhibition; reporter increase, % at 12.5 µM; 2% of 350,000 active; mouse ES cells, Bmi1-luciferase knock-in reporter, 24 h; 100% = twice the neutral-well signal; in the data active = activation above about 40%; inconclusive = no clear call, values can overlap the other calls;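 also: 0% = median of the plate's neutral control wells and 100% = double that signal; a rise in the Bmi1 reporter signal indicates esBAF inhibition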
Wnt act = activates Wnt/beta-catenin signaling in a reporter cell assay | activator, plate reader | activation, % at 9.35 µM | 1.2% of 300,000 active | AID 743398; in the data active = activation above about 30%, passing the limit was not always enough; inconclusive = no clear call, values can overlap the other calls;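 also: 0% = neutral control wells and 100% = positive control wells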
N-glyco inh = N-linked glycosylation inhibition. D54 ERlucT glycosylation luciferase reporter, 24 h; percent of 100 nM tunicamycin response. reporter increase, % at 12.5 µM. 0.23% of 360,000 active. AID 588692;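 active = mean luciferase reporter signal, scaled so untreated is 0 and the glycosylation-blocking control 100, at or above a set limit in every replicate; inconclusive = mean reaches the limit but not every replicate does; inactive = mean below the limit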;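 also: luciferase carries N-glycosylation sites so blocking glycosylation raises the light; 0% = median of neutral control wells and 100% = median of 100 nM tunicamycin wells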
PfHsp90 yeast 2 = inhibits growth of yeast expressing Plasmodium falciparum Hsp90; S. cerevisiae expressing PfHsp90, BacTiter-Glo ATP, 48 h; yeast lacking PDR1 and PDR3 efflux regulators; inhibition, % at 9.4 µM; 0.32% of 310,000 active; AID 504621;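 active = every replicate shows inhibition above about 80%, whatever the replicate mean, limit read from the data; inconclusive = mean inhibition reaches the set limit but some replicate falls short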;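 also: 0% = DMSO neutral controls and 100% = 20 µM radicicol positive controls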
MITF act = increases MITF-driven TRPM1 promoter luciferase signal | 0.75% of 300,000 active | AID 588334 | SK-MEL-5 TRPM1-promoter luciferase, 24 h; % of positive control, neutral wells = 0 | activation, % at 12.5 µM;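 active = mean activation of at least 80% with every replicate also reaching 80%; inconclusive = mean reaches 80% but some replicate falls short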;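 also: 0% = neutral control wells and 100% = parthenolide positive control wells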
Vif imaging = inhibitors of HIV Vif. HEK293T cells, Vif self-association by quenched fluorescence, imaging, 24 h. inhibition, % at 7.49 µM. 0.35% of 340,000 active; in the data active = inhibition above about 50%, passing the limit was not always enough; inconclusive = no clear call, values can overlap the other calls; inactive = below about 31%
Numbers without * were called inactive; ? = inconclusive; nt = not tested or not shown; + = active, no number.

SMILES | esBAF inh | Wnt act | N-glyco inh | PfHsp90 yeast 2 | MITF act | Vif imaging
COC(=O)C1=C(C)N(CC2CCCO2)C(=O)/C1=C\c1ccc(O)cc1 (stereo unspecified) | 6 | nt | 0 | 8 | -16 | 12
Clc1cccc(Cl)c1CSc1nnc(-c2ccncc2)s1 | 35 | 6 | 2 | -31 | nt | 8
Cc1cc(NC(=O)c2cc(C3CC3)on2)no1 | 49* | 1 | 0 | 19 | nt | 5
S=c1nc(NCCc2ccccc2Cl)c2ccccc2[nH]1 | 41* | 26 | -10 | -14 | 72 | 2
c1ccc(-c2nc(-c3cccnc3)cs2)cc1 | 52* | 11 | -1 | -43 | 35 | -1
COc1cc2ccccc2cc1C(=O)Nc1nccs1 | 76* | ? | 3 | -44 | nt | 8
COc1ccc(-c2cn(-c3ccc(C)c(C)c3)c(=S)[nH]2)cc1OC | 8 | 4 | -2 | -7 | 0 | -5
CCC(=O)Nc1c(C(=O)Nc2cccc(OC)c2)oc2ccccc12 | 43* | nt | 1 | nt | 74 | 4
O=C(/C=C/Sc1ccc(C(F)(F)F)cn1)c1ccccc1 | -10 | 16 | 37* | 21 | -43 | 0
COc1ccc(Nc2ncnc3nc[nH]c23)cc1OC | -4 | nt | -2 | 5 | -11 | 3
CC1=C(C(=O)OCCOC(C)C)C(c2cccc3ccccc23)NC(=O)N1 (stereo unspecified) | 8 | -1 | 0 | 17 | -12 | 0
CCOC(=O)C1C(C(=O)OC)=C(c2ccc(OC)cc2)c2ccccc2N1S(=O)(=O)C(F)(F)F (stereo unspecified) | -6 | -1 | -1 | 2 | 9 | -10
O=S1c2ccccc2Oc2ccccc21 | nt | 4 | 0 | 32 | 14 | -5
O=C(/C=C/c1ccco1)NCCc1ccccc1 | 52* | 55* | 1 | 17 | 63 | 1
COc1ccc2oc(C(=O)Nc3nc4ccc(S(C)(=O)=O)cc4s3)c(C)c2c1 | 2 | 0 | -3 | -1 | 19 | ?
N#C/C(=C\c1ccc(Sc2ccccc2)o1)c1nc2ccccc2[nH]1 | nt | -3 | -6 | 7 | 121* | 5
Cn1cnnc1SCC(=O)Nc1ccc2nc(SCc3cccc4ccccc34)sc2c1 | nt | nt | -2 | nt | -5 | nt
CCOc1ccc(C(=O)NC(C)CCc2ccccc2)cc1 (stereo unspecified) | 9 | 9 | 0 | 7 | nt | -4
OCC1OC(n2ccc3c(SCc4ccccc4)ncnc32)C(O)C1O (stereo unspecified) | 88* | 32* | 32* | -21 | 55 | 1
COc1cc(/C=C/C(=O)OCC(=O)NCCCc2ccccc2)cc(OC)c1OC | 8 | -2 | 2 | -14 | -4 | 7
O=C(Cc1ccccc1F)Nc1nc(-c2ccc(F)c(F)c2)cs1 | 65* | 9 | -4 | -11 | 83* | -10
CCc1nnc(NC(=O)CSc2nc3c(cc2C#N)CCC3)s1 | -8 | 70* | 3 | -42 | 45 | nt
O=C(COC(=O)c1ccc(Cl)nc1)NC1CCCc2ccccc21 (stereo unspecified) | -2 | 0 | 2 | nt | 6 | 11
CC(C)COc1ccc(N)cc1OCC(C)C | -7 | 6 | 0 | 11 | -3 | 2
c1ccc(-c2csc(-c3cccnc3)n2)cc1 | nt | -1 | -1 | -15 | 31 | 0
SMILES | esBAF inh | Wnt act | N-glyco inh | PfHsp90 yeast 2 | MITF act | Vif imaging
Cc1sc2ncnc(N=Nc3c(O)[nH]c4ccccc34)c2c1C | 52* | 10 | -8 | 0 | 24 | -18
Cc1ccccc1NC(=O)CNC(=O)c1ccc(C(F)(F)F)cc1 | nt | -1 | 4 | -1 | 5 | -3
Cc1cc(Cl)cc2sc(NC(=O)c3ccco3)nc12 | 17 | nt | -3 | 6 | 88* | -3
N#C/C(=C/c1ccc(O)c(O)c1)c1nc2ccccc2[nH]1 | 57* | 4 | 2 | 26 | 37 | 3
Cc1ccc2c(c1)-n1c(nc3cc(F)ccc3c1=O)C(Cc1ccccc1)NC2=O (stereo unspecified) | nt | -2 | nt | nt | nt | nt
COc1ccc(N/C=C\C(=O)c2ccc3ccccc3c2)cc1 | 43* | 10 | 1 | -28 | nt | 4
COc1ccc(C(=O)/C=C/c2ccccc2C(F)(F)F)cc1 | 14 | 34* | 20 | 9 | -15 | 10
Cc1c(NC(=O)C(C)OC(=O)c2sc3ccccc3c2Cl)c(=O)n(-c2ccccc2)n1C (stereo unspecified) | 1 | nt | 0 | -4 | -7 | 108*
Cc1ccn2cc(-c3cccc(NC(=O)c4ccccc4)c3)nc2c1 | nt | 17 | -1 | -11 | 105* | -8
CC(=O)c1cccc(OCc2cc(C(=O)N(C)Cc3ccc(C)o3)no2)c1 | 38 | 15 | -3 | 16 | 43 | 7
O=C(CC1CCCC1)Nc1ccc2c(c1)CCC2 | 84* | 4 | 0 | -24 | 43 | 6
N#C/C(=C\c1ccccc1O)C(=O)Nc1cccnc1 | 41 | 36* | -5 | -6 | 94* | -8
CC(C)(C)NC(=O)c1ccccc1NC(=O)C1CCCO1 (stereo unspecified) | nt | -1 | -2 | 19 | 4 | 0
CCOC(=O)c1cnc(SCC(=O)c2ccc(C)cc2)nc1N | 1 | 1 | 2 | 11 | 1 | -3
O=C(CSc1nc2ccccc2o1)NC(=O)NCc1ccco1 | -5 | -1 | -2 | 17 | 0 | 10
Clc1ccc(-c2nc3n(n2)Cc2ccccc2-3)cc1 | 8 | 53* | -17 | nt | nt | -6
O=C(/C=C/c1ccco1)Nc1cc(Cl)ccc1C(=O)O | 5 | nt | 4 | 18 | 15 | -2
COc1ccc(-c2cn3cc(Cl)ccc3n2)cc1OC | 69* | 15 | -1 | -21 | 38 | 0
O=C(/C=C/Nc1ccc(F)cc1)c1ccc(Br)cc1 | nt | 61* | -9 | -1 | 47 | -3
COc1ccc(C2C3=C(CC(C)(C)CC3=O)Nc3c2c(=O)[nH]c(=O)n3Cc2ccccc2)cc1OC (stereo unspecified) | 3 | nt | -2 | -4 | 13 | nt
COc1ccc(OC)c(C2C3=C(CCCC3=O)NC3=C2C(=O)CCC3)c1 | nt | nt | -1 | 11 | -2 | 15
Cc1ccc(C(=O)Nc2ncc(Cc3ccccc3)s2)o1 | 4 | 51* | -14 | 20 | 35 | -9
CC1CCCCN1S(=O)(=O)c1ccc(C(=O)Nc2sccc2C(N)=O)cc1 (stereo unspecified) | 83* | 13 | -1 | -5 | 58 | -13
Cc1cc(C)c2c(CN3CCN(c4ccccc4)CC3)cc(=O)oc2c1 | -14 | -3 | 1 | nt | nt | nt
O=C(CN1CCOCC1)N/N=C/C(Br)=C\c1ccccc1 | nt | -1 | 1 | -10 | 10 | -5
O=c1[nH]c2ccccc2nc1-c1ccc(Cl)cc1 | nt | 51* | -1 | -14 | nt | -6
CCOC(=O)c1sc(SC)c2c1CCC/C2=N/OC | -3 | -3 | 1 | 2 | -15 | 5
O=C(O)Cn1nc(-c2ccccc2)cc1-c1ccccc1 | 14 | 3 | 0 | -15 | -11 | -5
